About 83,000 compounds went through this panel and 20% of them were active in at least one assay; those are over-represented in the sample as a whole.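 Step 1: grow cells in 96-well plates. Step 2: add test compound at a single concentration. Step 3: incubate 48 h. Step 4: record percent growth.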 Activity calls are given as the source filed them. Rule for the calls: active = growth percent below 10; inactive = the rest.

The assay has as its system MDA-MB-468 breast. Nature of the assay: NCI-60 one-dose screen, 48 h (100 = growth as untreated, 0 = no growth, -100 = all killed). The note with it: 10 µM unless noted.
Turning to `CCCc1nc(C(C)(C)O)c(C(=O)O)n1Cc1ccc(-c2ccccc2-c2nn[nH]n2)cc1`, the growth was 112% (inactive).
With `O=C(C(=O)N1CCOCC1)c1ccc(OC2OC(CO)C(O)C(O)C2O)cc1` (stereo not given), the growth was 105% (inactive).
The value for `COc1ccc(Cl)cc1NC(=O)c1cc2c([nH]1)-c1nc(NC(=O)C(C)(C)C)sc1CC2` was 84.9% (inactive); that for `CCCCOc1nc2ccc(Cl)cc2cc1/C=C/C(=O)/C=C/c1ccc(OC)cc1` was 113% (inactive); that for `N#Cc1c(-c2cccs2)cc(-c2cnccn2)nc1SCC(=O)N/N=C/c1ccncc1` was 103% (inactive).
The value for `CCO/C=N/C1=C(C#N)C(c2ccc(Cl)cc2)c2sc3c(C)cccc3c2O1` (stereo not given) was -3.01% (active).
The value for `CCN(CC)CCCCCCNc1cccc2cc(Br)cnc12` was 77% (inactive).
As to `CS(=O)(=O)Nc1cc(-c2ccc3ncnc(Nc4ccc(F)c(Cl)c4)c3c2)cnc1Cl`, the growth is -43.3% (active).
The value for `c1ccc(-c2oc(-c3ccccc3)c(CN3CCCCC3)c2CN2CCCCC2)cc1` was -35.9% (active).
For `CCOC(=O)CSc1nc2ccccc2c(=O)n1Cc1ccc(S(N)(=O)=O)cc1` the value was 105% (inactive); for `c1ccc2c(c1)ncn2-c1nc2ccccc2n2c1nc1ccccc12`, -40.5% (active).
For `Cn1ccnc1C(=O)/C=C/c1ccc(NC(=O)Nc2ccc(F)cc2)cc1` the value was 6.47% (active); for `COc1ccc(-c2nc(/C=C3/C(=O)Nc4ccc(F)cc43)c3ccccn23)cc1`, 105% (inactive).
For the compound `Cc1nnc(Nc2ccc(NC(=O)Nc3ccc(Cl)cc3)cc2)c2ccccc12`, the growth was 6.44% (active).
As to `CCN1C(=O)/C(=c2\sc3n(c2=O)NC2C(N=3)N(CC)C(=O)N2CC)c2ccccc21` (stereo not given), the growth is 27% (inactive).
The value for `CC/C(=C(\c1ccc(OCCN2CCCCCCC2)cc1)c1ccc(OC(=O)C2CCCCC2)cc1)c1ccc(Cl)cc1` was 114% (inactive); that for `Cc1ccc(NC(=O)c2ccc(CN3CCN(C)CC3)cc2)cc1Nc1nc(-c2cccnc2)cs1` was 25.5% (inactive); that for `CCCCCCCCCc1cc[n+](CC(=O)c2ccc([N+](=O)[O-])cc2)cc1` was -18.6% (active).
For `COc1ccc(C2NCCc3c2[nH]c2ccccc32)cc1CN1CCN(c2ccc(F)cc2)CC1` (stereo not given) the value was 49% (inactive); for `C[C@H]1[C@H](C)CC[C@]2(CO)CC[C@]3(C)C(=CC[C@@H]4[C@@]5(C)CCCNC(C)(C)[C@@H]5CC[C@]43C)[C@H]12`, -78.6% (active); for `O=C(Nc1cccc(-n2cc(-c3ccncc3)c(-c3ccc(O)c(Cl)c3)n2)c1)Nc1ccc(Cl)c(Cl)c1`, 27.3% (inactive).
The value for `Cc1ccc2[nH]c(=S)[nH]c(=O)c2c1` was 102% (inactive); that for `O=C(Nc1cccc2[nH]c(C(F)(F)F)nc12)c1ccc(Br)cc1F` was 11.9% (inactive); that for `CC1CCC2C(C)(C)C3CC12CC1OC13C` (stereo not given) was 99.8% (inactive).
Take `CCOC(=O)c1sc2nc(-c3cccc(O)c3)nc(N3CCOCC3)c2c1C`: the growth was 47.5% (inactive).
For `COc1ccc2c(O)c(/C=C3\N=Nc4ccccc43)oc2c1C[C@H]1CCNC[C@H]1F` the value was 75.6% (inactive); for `CC1=C[S+](c2ccccc2)c2cccc3cc4ccccc4c1c23` (stereo not given), -70% (active).
The value for `OCC1OC(n2cnc3c(Cl)ncnc32)CC1O` (stereo not given) was 91.9% (inactive); that for `COc1ccc(OC)c(NC=O)c1` was 97% (inactive).
The value for `OB(O)c1cccc(-c2nc3ccc4[nH]ncc4c3c3c2CCCC3)c1` was 59.3% (inactive); that for `COc1cc(C2=NN(c3ccccc3)C(c3cccc(Nc4ccnc5cc(C(F)(F)F)ccc45)c3)C2)cc(OC)c1OC` (stereo not given) was 92.2% (inactive).
For the compound `C=C1C(=O)O[C@H]2[C@H]1CC/C(COC(=O)OC/C1=C/CC[C@@]3(C)O[C@H]3[C@H]3OC(=O)[C@@H](CN(C)C)[C@@H]3CC1)=C\CC[C@@]1(C)O[C@@H]21`, the growth is -14% (active).
Consider `CCN1C(=S)N(CC)C2C1NC(=S)N2/N=C/C=C/c1ccccc1OC` (stereo not given), for which the growth is 9.04% (active).
For `N#Cc1cnn2c(-c3ccc(Cl)cc3)nc(NCCc3ccccc3)nc12` the value was 110% (inactive).
As to `Cc1cc(N2CCN(CC(=O)Nc3ccc4c(ccn4Cc4ccccc4)c3)CC2)nc(N2CCOCC2)n1`, the growth is 67% (inactive).
For `CS(=O)(=O)Nc1ccc(OCc2nnc(-c3ccc(Cl)cc3)o2)c(F)c1` the value was 86.8% (inactive); for `O=C1C(=O)N(CCCCn2cc(-c3ccccc3)nn2)c2ccccc21`, 125% (inactive); for `O=C1Nc2ccccc2/C1=C\c1cccc(/C=C2/C(=O)Nc3ccccc32)n1`, -33.2% (active).
For `C=C(C)[C@@H]1CC[C@]2(C(=O)NCCCCCN(CCC#N)CCC#N)CC[C@]3(C)[C@H](CC[C@@H]4[C@@]5(C)CCC(=O)C(C)(C)[C@@H]5CC[C@]43C)[C@@H]12` the value was 103% (inactive); for `Cn1c(SCC(=O)c2ccco2)nc2ccccc2c1=O`, 5.9% (active).

The values are drawn from PubChem BioAssay (NCI).
